This is an account of results in PubChem BioAssay (Tox21).

Molecules are shown by their SMILES. Inconclusive results are not listed. Active and inactive are the calls of the source. Unless noted, calls come from the whole dose curve; as a rule, active = well fitted curve in the direction sought with a large enough effect in the repeat runs; inconclusive = weak or mixed curves; inactive = no such curve, though single readings can be large; an effect the other way counts as inactive or inconclusive.

Test [1] can be described thus: qHTS assay to test for compound auto fluorescence at 535 nm (green) in HEK293 cells (AID 720680). (In general: In qHTS, concentration-response curves come from the screen itself.)
A short description of test [2]: qHTS assay to test for compound auto fluorescence at 460 nm (blue) in HEK293 cell free culture (AID 720681). In short, it runs like this: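 Compounds were added to cell-free DMEM with 10% FBS and fluorescence read directly. The blue channel used 405 nm excitation and 460 nm emission, with triamterene as the reference fluorophore.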
The nature of test [3]: qHTS assay to test for compound auto fluorescence at 535 nm (green) in HEK293 cell free culture (AID 720682). In short, it runs like this: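 DMEM + 10% FBS, cell-free; cpd or DMSO pinned in; Ex485/Em535 read; output as fluorescein-equivalent signal.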
Test [4] can be described thus: qHTS assay to test for compound auto fluorescence at 590 nm (red) in HEK293 cell free culture (AID 720683). In outline:
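Cell-free wells of DMEM with 10% FBS received compound, and intrinsic fluorescence was read at excitation/emission 540/590 nm. Values expressed as equivalence to Rose Bengal sodium.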

Test [5] is described as follows: qHTS assay to test for compound auto fluorescence at 590 nm (red) in HepG2 cell free culture (AID 720684). In short, it runs like this: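 Compound was pinned into wells holding MEM with 10% FBS and no cells, and red fluorescence was read at Ex/Em 540/590 nm. Signal is expressed as auto fluorescence equivalency relative to Rose Bengal sodium.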
Test [6] in a line: qHTS assay to test for compound auto fluorescence at 460 nm (blue) in HepG2 cell free culture (AID 720685). In short, it runs like this:
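Compound (23 nL) or DMSO pinned into cell-free MEM with 10% FBS; blue fluorescence read at 405/460 nm excitation/emission, expressed as auto-fluorescence equivalency to triamterene.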

Test [7] can be described thus: qHTS assay to test for compound auto fluorescence at 535 nm (green) in HepG2 cell free culture (AID 720686).
Test [8] is described as follows: qHTS assay to test for compound auto fluorescence at 460 nm (blue) in HepG2 cells (AID 720687). In short, it runs like this: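 HepG2 cells in MEM with 10% FBS, attached overnight at 37 C, were exposed to compound or DMSO for 1 hr at 37 C, 5% CO2. Blue fluorescence was read at 405/460 nm, with triamterene as reference fluorophore.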
Test [9] addresses Glucocorticoid receptor (Homo sapiens) (UniProt P04150). Description: qHTS assay to identify small molecule agonists of the glucocorticoid receptor (GR) signaling pathway (AID 720691; active = well fitted activation curve with a large enough effect in the signal ratio in the repeat runs, not every such curve was filed as active; the % refers to the signal ratio). To be noted: GR-bla HeLa, beta-lactamase reporter ratio, 18 h; activation: at 62.4 µM (top of the series). In outline: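 Beta-lactamase reporter activity, read as fluorescence intensity, was measured in GR-bla HeLa cells exposed to compounds for 18 h at 37 C and then loaded with LiveBLAzer B/G FRET substrate for 2 h at room temperature.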

For test [10] the target is unchanged. Description: qHTS assay to identify small molecule antagonists of the glucocorticoid receptor (GR) signaling pathway (AID 720692; active = well fitted inhibition curve with a large enough effect in the signal ratio in the repeat runs, not every such curve was filed as active; the % refers to the signal ratio). In short, it runs like this:
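Fluorescence from cleaved LiveBLAzer B/G FRET substrate reports GRE-driven beta-lactamase in HeLa cells; compounds are tested against 5 nM dexamethasone (final) over 18 h at 37 C, substrate incubation 2 h at room temperature.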

Test [11] can be described thus: qHTS assay to identify small molecule antagonists of the glucocorticoid receptor (GR) signaling pathway - cell viability counter screen (AID 720693). Note: nearly all actives have a fitted effect of over 55% in size.
Test [12] in a line: qHTS assay for identifying genotoxic compounds that show differential cytotoxicity against isogenic chicken DT40 cell lines with known DNA damage response pathways - wild type cell line (AID 743012). Note: nearly all actives have a fitted effect of over 60% in size. Note: potency is the fitted concentration of half-maximal effect. In outline:
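Quantitative HTS on parental DT40 cells: 40 h compound treatment at 37 C/5% CO2, with viability then determined by CellTiter-Glo luminescence. Values serve as the DNA repair-proficient reference for differential cytotoxicity.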

A short description of test [13]: qHTS assay for identifying genotoxic compounds that show differential cytotoxicity against isogenic chicken DT40 cell lines with known DNA damage response pathways - Rev3 mutant cell line (AID 743014). Note: nearly all actives have a fitted effect of over 55% in size. Note: potency is the fitted concentration of half-maximal effect.
Test [14] in a line: qHTS assay for identifying genotoxic compounds that show differential cytotoxicity against isogenic chicken DT40 cell lines with known DNA damage response pathways - Rad54/Ku70 mutant cell line (AID 743015). Note: nearly all actives have a fitted effect of over 60% in size. Note: potency is the fitted concentration of half-maximal effect.
The nature of test [15]: qHTS assay to identify small molecule antagonists of the androgen receptor (AR) signaling pathway - cell viability counter screen (AID 743033; note: nearly all actives have a fitted effect of over 45% in size).
Test [16] in a line: qHTS assay to identify small molecule antagonists of the androgen receptor (AR) signaling pathway using the MDA cell line - cell viability counter screen (AID 743041; note: nearly all actives have a fitted effect of over 45% in size). In short, it runs like this: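 MDA-kb2 AR-luc cells (MMTV-luciferase, AR/GR responsive) treated with compounds plus R1881 agonist for 16 h at 37C. CellTiter-Fluor added at 15.5 h; fluorescence read after 30 min in the same wells.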

Test [17] has as its target Androgen receptor (Homo sapiens) (UniProt P10275). Description: qHTS assay to identify small molecule antagonists of the androgen receptor (AR) signaling pathway (AID 743035; active = well fitted inhibition curve with a large enough effect in the signal ratio in the repeat runs, not every such curve was filed as active; the % refers to the signal ratio). In short, it runs like this: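 Cell line: GeneBLAzer AR-UAS-bla GripTite (HEK293). Stimulus: R1881 added after compound. Exposure: 16 h, 37C, 5% CO2. Readout: LiveBLAzer B/G FRET fluorescence after 2 h at room temperature.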

Test [18] shares this target. Description: qHTS assay to identify small molecule agonists of the androgen receptor (AR) signaling pathway (AID 743036; active = well fitted activation curve with a large enough effect in the signal ratio in the repeat runs, with a control signal flat, not every such curve was filed as active; the % refers to the signal ratio). In short, it runs like this:
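Screening used 2,000 AR-bla HEK293 cells per well, treated 16 h at 37C with test compounds in DMSO alongside positive and DMSO-only controls; beta-lactamase activity was then read by LiveBLAzer B/G FRET fluorescence after 2 h at room temperature.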

For test [19] the target is unchanged. Description: qHTS assay to identify small molecule agonists of the androgen receptor (AR) signaling pathway using the MDA cell line (AID 743040; note: nearly all actives have a fitted effect of over 20% in size). In short, it runs like this:
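MDA-kb2 breast carcinoma cells carrying MMTV-luciferase (responsive to AR and GR), plated 5 h then treated 16 h with compounds at 37C, 0% CO2. Read-out was ONE-Glo luminescence after 30 min at room temperature.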

The target is the same in test [20]. In words: qHTS assay to identify small molecule antagonists of the androgen receptor (AR) signaling pathway using the MDA cell line (AID 743042; note: nearly all actives have a fitted effect of over 55% in size). In outline:
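MDA-kb2 breast carcinoma cells carrying MMTV-luciferase (AR/GR responsive) were co-treated with compounds and the agonist R1881 for 16 h at 37C. Inhibition read as ONE-Glo luminescence; CellTiter-Fluor fluorescence measured in parallel for cytotoxicity.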

Chain of Glucocorticoid receptor (Homo sapiens) (P04150 whole entry, looked up): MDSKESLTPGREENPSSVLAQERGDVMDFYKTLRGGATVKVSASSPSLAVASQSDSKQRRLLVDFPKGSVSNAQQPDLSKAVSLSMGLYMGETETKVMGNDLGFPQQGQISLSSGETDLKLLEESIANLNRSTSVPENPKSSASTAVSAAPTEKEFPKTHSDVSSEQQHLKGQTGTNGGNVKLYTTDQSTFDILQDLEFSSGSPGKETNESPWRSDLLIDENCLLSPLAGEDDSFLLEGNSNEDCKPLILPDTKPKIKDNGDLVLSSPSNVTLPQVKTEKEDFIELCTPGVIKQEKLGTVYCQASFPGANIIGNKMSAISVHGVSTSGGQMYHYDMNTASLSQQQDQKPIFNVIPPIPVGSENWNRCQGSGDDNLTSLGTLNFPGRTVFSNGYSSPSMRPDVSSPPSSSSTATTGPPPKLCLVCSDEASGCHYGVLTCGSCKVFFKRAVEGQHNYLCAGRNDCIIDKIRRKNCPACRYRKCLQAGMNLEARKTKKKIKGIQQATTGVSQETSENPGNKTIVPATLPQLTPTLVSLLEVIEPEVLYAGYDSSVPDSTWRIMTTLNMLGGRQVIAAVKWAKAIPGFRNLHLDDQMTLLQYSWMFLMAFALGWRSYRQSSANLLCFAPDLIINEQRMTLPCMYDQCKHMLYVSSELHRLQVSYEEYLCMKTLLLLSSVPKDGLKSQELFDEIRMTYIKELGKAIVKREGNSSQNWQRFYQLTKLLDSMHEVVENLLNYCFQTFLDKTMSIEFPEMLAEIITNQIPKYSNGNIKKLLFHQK
Chain of Androgen receptor (Homo sapiens) (P10275 whole entry, looked up): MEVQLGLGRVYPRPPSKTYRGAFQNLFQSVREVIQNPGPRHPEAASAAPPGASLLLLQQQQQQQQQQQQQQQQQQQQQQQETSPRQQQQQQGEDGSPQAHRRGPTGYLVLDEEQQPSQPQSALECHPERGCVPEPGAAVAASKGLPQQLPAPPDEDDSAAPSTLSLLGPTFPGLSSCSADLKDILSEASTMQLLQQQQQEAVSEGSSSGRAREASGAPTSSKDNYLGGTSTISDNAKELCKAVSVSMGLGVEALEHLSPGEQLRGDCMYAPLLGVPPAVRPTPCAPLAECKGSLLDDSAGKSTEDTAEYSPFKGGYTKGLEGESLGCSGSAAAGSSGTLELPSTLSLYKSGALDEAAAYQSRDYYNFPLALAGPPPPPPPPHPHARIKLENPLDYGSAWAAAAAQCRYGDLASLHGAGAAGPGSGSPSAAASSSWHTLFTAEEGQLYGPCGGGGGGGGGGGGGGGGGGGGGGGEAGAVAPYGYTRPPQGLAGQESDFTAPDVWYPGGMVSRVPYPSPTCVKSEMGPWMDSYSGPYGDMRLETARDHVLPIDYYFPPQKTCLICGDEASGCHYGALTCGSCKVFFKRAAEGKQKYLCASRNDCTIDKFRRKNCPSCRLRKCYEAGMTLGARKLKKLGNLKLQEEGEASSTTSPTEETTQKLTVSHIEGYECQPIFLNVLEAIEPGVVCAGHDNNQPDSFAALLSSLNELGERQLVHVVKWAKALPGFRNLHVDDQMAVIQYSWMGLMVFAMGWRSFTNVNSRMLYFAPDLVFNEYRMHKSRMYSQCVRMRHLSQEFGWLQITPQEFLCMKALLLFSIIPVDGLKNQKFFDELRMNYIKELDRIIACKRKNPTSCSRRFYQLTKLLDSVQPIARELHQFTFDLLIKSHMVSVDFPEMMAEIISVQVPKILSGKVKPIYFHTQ

On to `Cc1c(N)nc(C(CC(N)=O)NCC(N)C(N)=O)nc1C(=O)NC(C(=O)NC(C)C(O)C(C)C(=O)NC(C(=O)NCCc1nc(-c2nc(C(=O)NCCCN[C@@H](C)c3ccccc3)cs2)cs1)C(C)O)C(O[C@@H]1O[C@@H](CO)[C@@H](O)[C@H](O)[C@@H]1O[C@H]1O[C@H](CO)[C@@H](O)[C@H](OC(N)=O)[C@@H]1O)c1cnc[nH]1` (stereo partly drawn), for which the Potency entry in test [1], in test [2], in [3], in test [4], in test [5] and in test [7] was “inactive” throughout. For the same compound, the Potency result in [9], in test [10], in test [11], in [15] and in [16] was “inactive” each time. The outcome in test [6] and in [8] was inactive. Also, the Potency was 1.19 µM (active) in [12], 0.944 µM (active) in test [13] and 0.0531 µM (active) in test [14].

With `CS(=O)(=O)OCC(O)C(O)COS(C)(=O)=O` (stereo not drawn), the Potency entry in test [1], in test [2], in test [3], in [4], in test [5] and in [7] was “inactive” throughout. For the same compound, the Potency entry in [9], in [10], in test [11], in test [15], in [17] and in test [18] was “inactive” throughout. Also, the Potency result in test [19], in test [16] and in test [20] was “inactive” in each case. Also, the compound was called inactive in test [6] and in test [8]. Further, the Potency in [12] was 8.41 µM (active); in test [13], 1.33 µM (active); in [14], 23.7 µM (active).

`CCOC(=O)CCC(=O)O[C@H]1[C@H](O[C@@H]2[C@@H](C)[C@H](O[C@H]3C[C@@](C)(OC)[C@@H](O)[C@H](C)O3)[C@@H](C)C(=O)O[C@H](CC)[C@@](C)(O)[C@H](O)[C@@H](C)C(=O)[C@H](C)C[C@@]2(C)O)O[C@H](C)C[C@@H]1N(C)C`: the Potency entry in test [1], in test [2], in [3], in [4], in test [5] and in test [7] was “inactive” each time. In addition, the Potency result in test [9], in test [10], in test [11], in test [12], in [13] and in test [14] was “inactive” in each case. Also, the Potency result in [15], in [17], in test [18], in test [19], in test [16] and in test [20] was “inactive” throughout. The compound was called inactive in test [6] and in test [8].

As for `O=P(O)(O)C(Sc1ccc(Cl)cc1)P(=O)(O)O`, the Potency entry in test [1], in [2], in test [3], in [4], in test [5] and in [7] was “inactive” throughout. Moreover, the Potency result in test [9], in test [10], in test [11], in test [12], in test [13] and in test [14] was “inactive” each time. For the same compound, the Potency entry in test [15] and in [16] was “inactive” throughout. Further, the outcome in test [6] and in test [8] was inactive.

Turning to `CC1C(=O)CC2C3(C)CCC2(C(C)C(=O)O)C(=O)C13` (stereo not drawn), the Potency entry in [1], in [2], in test [3], in test [4], in [5] and in [7] was “inactive” in each case. The Potency result in test [9], in [10], in [11], in [12], in test [13] and in test [14] was “inactive” in each case. Besides, in test [15], the Potency result is “inactive”. The result in test [6] and in test [8] was inactive.

As for `CCCCc1cc2c(=O)c(C(=O)OC)c[nH]c2cc1OCc1ccccc1`, the Potency result in test [1], in test [2], in [3], in [4], in test [5] and in [7] was “inactive” each time. The Potency entry in test [9], in test [10], in [11], in [12], in [13] and in test [14] was “inactive” in each case. For the same compound, the Potency entry in [15] and in [16] was “inactive” throughout. Besides, the result in [6] and in test [8] was inactive.

For `NC[C@@H]1O[C@H](O[C@H]2[C@@H](O)[C@H](O[C@@H]3[C@@H](O)[C@H](N)C[C@H](N)[C@H]3O[C@H]3O[C@H](CO)[C@@H](O)[C@H](O)[C@H]3N)O[C@@H]2CO)[C@H](N)[C@@H](O)[C@@H]1O`, the Potency entry in test [1], in [2], in [3], in [4], in test [5] and in test [7] was “inactive” each time. Also, the Potency entry in [9], in test [10], in test [11], in test [12], in test [13] and in test [14] was “inactive” throughout. Besides, the Potency result in test [15] is “inactive”. Also, the compound was classed as inactive in test [6] and in test [8].
